From PubChem BioAssay AID588397 (National Center for Advancing Translational Sciences (NCATS), 2011) come the findings set out here.

Hit rate of the full screen: of about 1,300 compounds, about 1,000 (77%) were called active. About 7% were inconclusive and are not listed. The call rests on the fitted dose curve; in most records, active means well fitted inhibition curve with a large enough effect; inconclusive means small, poorly fitted or top-dose-only effect; inactive means no such curve, though single readings can be large or run the other way. So high a share suggests a set chosen from earlier hits. The list shows a part of the results.
On the % scale 0 is the no-effect control and ±100 the full control effect; potency means the concentration at half of the fitted maximal effect.

This experiment in a line: qHTS of small molecules that selectively kill Giardia lamblia: Hit Validation.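 Further: viability measured as ATP content by luminescence so killing lowers signal; trophozoites exposed to compounds for 48 h anaerobically at 37 °C; nearly all actives have a fitted effect of over 65% in size.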 The note with it: Giardia lamblia trophozoite viability, dose-response; series mostly up to 38.3 µM; activity change, negative = killing: at the top concentration. In short, it runs like this:
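Giardia trophozoites, 100 cells per well, were exposed to compounds for 48 hrs at 37 deg C under anaerobic conditions; viability was then read as ATP content by bioluminescence after 15-30 min at room temperature.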
For orientation: qHTS replaces the single test concentration by a dilution series.
As for `O=C(Nc1nc2c(Cl)cccc2s1)c1ccc([N+](=O)[O-])o1`, the Potency was 1450 nM (active). For the compound `N#Cc1ccc(-c2c(-c3ccccc3)ncc3cc(F)ccc23)cc1`, the “activity change, negative = killing” value was -18.6% (inactive).

`COCc1ccc(C(=O)N2CCCC(C(=O)c3ccc(Cl)cc3C)C2)o1` (centres undefined): the “activity change, negative = killing” value is 23.6% (inactive). For the compound `O=[N+]([O-])c1ncc(Br)cc1Nc1ccccc1`, the Potency was 516 nM (active).

Consider `N=C1C(c2ccccc2)=C(O)CN1c1cccc(S(=O)(=O)N2CCOCC2)c1`, for which the “activity change, negative = killing” value is -16.5% (inactive). The same measure, in the same setting: as for `O=c1cccc(-c2ccccc2)[nH]1`, the figure is -19.2% (inactive). Consider `Cc1ncc([N+](=O)[O-])n1CCOC(=O)Nc1ccc(Cl)c(Cl)c1`, for which the Potency was 230 nM (active). Still for that read-out and setting: then `CCN(CC)/[N+]([O-])=N/Oc1ccc([N+](=O)[O-])cc1[N+](=O)[O-]`, with 4100 nM (active). `O=S1(=O)[C@H]2C[C@@H]3C=C[C@@]2(CN1Cc1cccc(F)c1)O3`: the “activity change, negative = killing” value is -10.8% (inactive). On to `O=[N+]([O-])c1ccc(/C=N/Nc2nc(N3CCCCC3)nc(N3CCCCC3)n2)o1`, for which the Potency is 1160 nM (active).

For the compound `COc1ccc(CCNC(=O)CSc2ccsc2[N+](=O)[O-])cc1OC`, the Potency is 516 nM (active). `O=[N+]([O-])c1nn(-c2ccccc2)n(O)c1=NC1CCN(Cc2ccccc2)CC1`: the Potency was 365 nM (active). With `O=C(N/N=C/c1ccc([N+](=O)[O-])o1)c1sc2ccccc2c1Cl`, the Potency is 1300 nM (active). For the compound `CCOC(=O)c1c(C)[nH]c2c1-c1ccccc1C(=O)C2=O`, the Potency was 4100 nM (active). In the case of `O=C(N/N=C\c1ccc([N+](=O)[O-])s1)c1cncc(Br)c1`, the Potency was 2900 nM (active). For the compound `O=[N+]([O-])c1ccc(/C=N/Nc2ncccc2[N+](=O)[O-])s1`, the Potency was 2310 nM (active). Turning to `CC(C)c1ccc(N=c2c([N+](=O)[O-])nn(-c3ccc4c(c3)OCCO4)n2O)cc1`, the Potency is 2050 nM (active). Take `COc1cc(/C=C2\SC(=O)N(Cc3ccc(Cl)cc3)C2=O)cc([N+](=O)[O-])c1O`: the Potency was 1630 nM (active). On the same count and under the same terms, then `O=C(CN1C(=O)c2ccccc2S1(=O)=O)c1ccc2c(c1)OCCO2`, with 2900 nM (active). Regarding `Cc1ccc(C2=NCCn3c2c2ccccc2[n+]3[O-])cc1`, the Potency was 146 nM (active). Same read-out and setting: as for `O=C(CNc1ccc2ccccc2c1)N/N=C/c1ccc([N+](=O)[O-])o1`, the figure is 1030 nM (active); as for `Cc1cccc(N2CCN(Cc3ccc([N+](=O)[O-])o3)CC2)c1C`, 729 nM (active); as for `CCn1cnc2c([N+](=O)[O-])c(NS(=O)(=O)c3ccc(C)cc3)ccc21`, 206 nM (active). As for `Cc1cccc(NC(=O)CN2C(=O)S/C(=C\c3ccc(O)c([N+](=O)[O-])c3)C2=O)c1`, the Potency is 1300 nM (active). Take `O=C(CCN=C1NS(=O)(=O)c2ccccc21)OCC(=O)c1ccc(F)c(F)c1`: the “activity change, negative = killing” value is 5.94% (inactive). Consider `COc1ccc(-c2cc3ccccc3oc2=O)cc1NC(=O)c1ccc([N+](=O)[O-])o1`, for which the Potency was 729 nM (active). For the compound `c1ccc2cc3c(NCCN4CCOCC4)ccnc3cc2c1`, the Potency is 1830 nM (active).

As for `O=[N+]([O-])c1nn(-c2ccc3c(c2)OCCO3)n(O)c1=NC1CCCCC1`, the Potency is 3260 nM (active).

For the compound `Cc1ncc([N+](=O)[O-])n1CC(O)CCl` (centres undefined), the Potency is 1160 nM (active). With `O=C(Nc1nc2c(F)cc(F)cc2s1)c1ccc([N+](=O)[O-])o1`, the Potency was 1160 nM (active). As for `Cc1c(C(=O)O)sc2nc(SCC(=O)Nc3ccc(S(=O)(=O)NC(C)(C)C)cc3)[nH]c(=O)c12`, the “activity change, negative = killing” value was -1.26% (inactive).

Take `Cc1ccc(OCC(=O)c2cc(C)n(Cc3cccs3)c2C)c([N+](=O)[O-])n1`: the Potency was 818 nM (active).

On to `O=C(N/N=C/c1ccc([N+](=O)[O-])o1)c1cc2ccccc2o1`, for which the Potency is 516 nM (active). `O=C(O)c1ccc(NC(=O)c2cc3ccccc3o2)cc1`: the Potency was 6500 nM (active). As to `O=C(Nc1cccc(NC(=O)c2ccccc2Cl)c1)c1ccc([N+](=O)[O-])o1`, the Potency is 410 nM (active). For `COC(=O)C1=C(C)N(C)C(=O)NC1c1ccc([N+](=O)[O-])o1` (centres undefined), the Potency was 460 nM (active). Same read-out and setting: as for `COc1ccc2oc(=Nc3ccccc3)c(-c3nc4ccccc4[nH]3)cc2c1`, the figure is 4100 nM (active); as for `[O-][n+]1c2ccccc2c2n1CCCN=C2c1ccc(Cl)cc1`, 1300 nM (active).

Turning to `O=c1c([N+](=O)[O-])cc(C(F)(F)F)cn1Cc1cccc(Cl)c1`, the Potency is 2310 nM (active). For `COc1ccccc1CNC(=O)CSc1ccsc1[N+](=O)[O-]`, the Potency is 1450 nM (active). As to `COc1ccc(C(=O)c2c(C)oc3cc([N+](=O)[O-])c(O)c([N+](=O)[O-])c23)cc1`, the Potency is 1830 nM (active). Still for that read-out and setting: as for `CCOC(=O)N/N=C\c1ccc([N+](=O)[O-])s1`, the figure is 4100 nM (active); as for `CN(C)c1ccc(/C=C(/NC(=O)c2ccccc2)C(=O)N/N=C/c2ccc([N+](=O)[O-])c(O)c2)cc1`, 2590 nM (active). Take `O=C(CSc1ccsc1[N+](=O)[O-])N1CCN(c2ccccn2)CC1`: the Potency was 579 nM (active).

As for `CC(=O)NCCNC(=O)c1ccc(CSc2ccc(Cl)cc2)cc1`, the “activity change, negative = killing” value was -13.7% (inactive). On to `Cc1ccc(OCC(=O)Nc2ccc(C)c(F)c2)c([N+](=O)[O-])n1`, for which the Potency is 5790 nM (active). On the same count and under the same terms, then `O=C(CNc1cccc([N+](=O)[O-])c1)N/N=C/c1ccc([N+](=O)[O-])o1`, with 516 nM (active); and `Cc1ccnc(NC(=O)c2ccc([N+](=O)[O-])s2)c1`, with 3650 nM (active).

Regarding `O=C(N/N=C/c1ccc([N+](=O)[O-])o1)c1cc2c(ccc3ccccc32)o1`, the Potency is 729 nM (active). In the case of `Cc1ccc(C(CC(=O)O)NC(=O)c2ccc(S(=O)(=O)N3CC(C)OC(C)C3)cc2)cc1` (centres undefined), the “activity change, negative = killing” value is -5.13% (inactive).

Turning to `Cc1ccccc1C(=O)N/N=C/c1ccc([N+](=O)[O-])s1`, the Potency is 1450 nM (active). On the same count and under the same terms, then `O=C(N/N=C/c1ccc([N+](=O)[O-])o1)c1cc(-c2cccc(Br)c2)nc2ccccc12`, with 1160 nM (active); and `Cc1ncc([N+](=O)[O-])n1CCN1C(=O)c2ccccc2C1=O`, with 650 nM (active). On to `CCN(C(=O)COC(=O)c1cc(S(=O)(=O)N2CCc3ccccc32)ccc1OC)C1CCS(=O)(=O)C1` (centres undefined), for which the “activity change, negative = killing” value was 36.6% (inactive).

As to `CC(NC(=O)C12CC3CC(CC(C3)C1)C2)C(=O)NN=Cc1ccc([N+](=O)[O-])o1` (centres undefined), the Potency is 1830 nM (active). Consider `Cc1cccc(N=Nc2c(C)c(C#N)c(O)[nH]c2=O)c1`, for which the Potency is 3650 nM (active). As for `NS(=O)(=O)c1ccc(Nc2ncccc2[N+](=O)[O-])cc1`, the Potency was 410 nM (active). The same measure, in the same setting: as for `Cc1ccccc1OCC(=O)N/N=C/c1ccc([N+](=O)[O-])o1`, the figure is 516 nM (active). As to `Cc1cc(C(=O)COc2cccnc2[N+](=O)[O-])c(C)n1-c1ccccc1F`, the Potency is 1160 nM (active).

For the compound `O=C(Cc1ccc(Br)cc1)Nc1ncc([N+](=O)[O-])s1`, the Potency was 230 nM (active).

`O=C(NNC(=O)c1cc(-c2ccncc2)nc2ccccc12)c1ccccc1O`: the “activity change, negative = killing” value was -14.2% (inactive). With `Cc1cc(C)cc(N=c2c([N+](=O)[O-])nn(-c3cccc(Cl)c3)n2O)c1`, the Potency is 3260 nM (active). The same measure, in the same setting: then `CC(C)Oc1ccccc1C1Nc2ccccc2C(=O)N1c1ccc2c(c1)OCCO2` (centres undefined), with 5160 nM (active); and `O=[N+]([O-])c1ccc(N2CCN(CCO)CC2)c2ncccc12`, with 1450 nM (active); and `CC12CCC(C(=O)Nc3ncc([N+](=O)[O-])s3)(OC1=O)C2(C)C` (centres undefined), with 206 nM (active). Consider `O=C(N/N=C\c1ccc([N+](=O)[O-])s1)C1COc2ccccc2O1` (centres undefined), for which the Potency was 4100 nM (active). For the compound `CCCC[n+]1c(/C=C/c2c(OC)cc(OC)cc2OC)ccc2ccccc21`, the “activity change, negative = killing” value is -13.9% (inactive). Turning to `COc1ccc(NC(=O)c2ccc([N+](=O)[O-])cc2[N+](=O)[O-])c(OC)c1`, the Potency was 10300 nM (active). Still for that read-out and setting: then `O=[N+]([O-])c1ccc(CN2CCN(c3ccccc3Cl)CC2)o1`, with 650 nM (active).
